Test results published in PubChem BioAssay AID2283125 (EPA ToxCast).
Results filed as inconclusive are left out. The source made the active and inactive calls. How the source made its calls: active means hit-call score of the fitted dose curve at least 0.9, where 1 is the maximum; inconclusive means response in the unintended direction; inactive means score below 0.9.

Target: Tyrosine-protein kinase ABL1 (Homo sapiens) (UniProt P00519)
Experiment: NVS_ENZ_hAbl: NovaScreen (NVS) Enzymatic Assay for human ABL proto-oncogene 1, non-receptor tyrosine kinase
Protocol: NVS_ENZ_hAbl is a biochemical, single-readout assay that uses extracted gene-proteins in a cell-free assay. Measurements were taken 1 hour after chemical dosing in a 96-well plate.NVS_ENZ_hAbl is one of one assay component(s) measured or calculated from the NVS_ENZ_hAbl assay. It is designed to make measurements of enzyme activity, a form of enzyme reporter, as detected with fluorescence intensity signals by Fluorescence and electrophoretic mobility shift technology.Data from the assay component NVS_ENZ_hAbl was analyzed into 1 assay endpoint. This assay endpoint, NVS_ENZ_hAbl, was analyzed in the positive analysis fitting direction relative to DMSO as the negative control and baseline of activity. Using a type of enzyme reporter, loss-of-signal activity can be used to understand changes in the enzymatic activity as they relate to the gene ABL1. Furthermore, this assay endpoint can be referred to as a primary readout, because this assay has produced multiple assay endpoints where this one serves a enzymatic activity function. To generalize the intended target to other relatable targets, this assay endpoint is annotated to the kinase intended target family, where the subfamily is non-receptor tyrosine kinase. […]

Tyrosine-protein kinase ABL1 (Homo sapiens), sequence (P00519 whole entry, looked up): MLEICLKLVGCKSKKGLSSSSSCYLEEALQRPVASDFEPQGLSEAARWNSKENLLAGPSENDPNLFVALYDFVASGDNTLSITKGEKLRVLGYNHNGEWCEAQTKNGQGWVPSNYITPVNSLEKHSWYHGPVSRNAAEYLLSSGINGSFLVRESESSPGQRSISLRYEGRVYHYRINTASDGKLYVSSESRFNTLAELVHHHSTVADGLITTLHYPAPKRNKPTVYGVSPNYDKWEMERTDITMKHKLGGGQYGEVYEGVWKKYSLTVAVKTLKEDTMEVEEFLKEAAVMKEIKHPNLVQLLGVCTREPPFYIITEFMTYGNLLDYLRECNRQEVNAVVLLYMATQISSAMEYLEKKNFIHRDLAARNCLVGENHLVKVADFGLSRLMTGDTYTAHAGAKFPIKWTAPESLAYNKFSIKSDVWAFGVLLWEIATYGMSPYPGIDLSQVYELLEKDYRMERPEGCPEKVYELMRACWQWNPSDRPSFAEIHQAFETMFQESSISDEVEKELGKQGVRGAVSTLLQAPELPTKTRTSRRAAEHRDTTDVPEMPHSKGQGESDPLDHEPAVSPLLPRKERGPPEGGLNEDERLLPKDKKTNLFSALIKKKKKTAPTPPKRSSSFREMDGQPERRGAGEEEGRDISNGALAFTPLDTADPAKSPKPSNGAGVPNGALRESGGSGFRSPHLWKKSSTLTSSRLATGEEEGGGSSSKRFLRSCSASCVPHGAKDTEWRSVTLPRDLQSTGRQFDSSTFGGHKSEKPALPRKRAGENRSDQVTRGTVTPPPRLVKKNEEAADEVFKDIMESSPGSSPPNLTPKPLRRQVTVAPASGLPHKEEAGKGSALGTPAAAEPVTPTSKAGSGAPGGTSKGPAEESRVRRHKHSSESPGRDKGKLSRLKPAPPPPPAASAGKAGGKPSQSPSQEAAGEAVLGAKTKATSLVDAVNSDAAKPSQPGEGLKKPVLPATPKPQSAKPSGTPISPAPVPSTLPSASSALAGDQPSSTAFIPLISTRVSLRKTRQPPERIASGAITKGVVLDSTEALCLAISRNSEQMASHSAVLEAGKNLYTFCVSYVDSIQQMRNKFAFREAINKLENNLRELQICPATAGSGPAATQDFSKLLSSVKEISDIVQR

c1ccc2[nH]c(-c3cscn3)nc2c1
outcome: inactive

O=C(Nc1ccc([N+](=O)[O-])cc1Cl)c1cc(Cl)ccc1O
outcome: inactive
